Source: PubChem BioAssay (EPA / NIEHS)
Records with an inconclusive call do not appear. Calls of active or inactive are those of the source. The calls were made as follows: active = hit-call score of the fitted dose curve at least 0.9, where 1 is the maximum; inconclusive = response in the unintended direction; inactive = score below 0.9.

Biological target: THRB (gene 7068) (UniProt P10828)
Assay: TOX21_TRB_BLA_Antagonist_Followup_ratio: Tox21 Thyroid Hormone Receptor beta Antagonism Beta-lactamase (BLA) Follow-Up Assay, Ratio (AID 2283958)
Summary of the method: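 In this antagonist-mode follow-up, a stably integrated GAL4-TRβ LBD fusion drives a UAS-beta-lactamase reporter in HEK293T cells. Loss of ratio signal relative to DMSO after 18 h treatment indicates activity; parallel CellTiter-Glo flags cytotoxicity.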

Sequence of THRB (gene 7068) (P10828 whole entry, looked up): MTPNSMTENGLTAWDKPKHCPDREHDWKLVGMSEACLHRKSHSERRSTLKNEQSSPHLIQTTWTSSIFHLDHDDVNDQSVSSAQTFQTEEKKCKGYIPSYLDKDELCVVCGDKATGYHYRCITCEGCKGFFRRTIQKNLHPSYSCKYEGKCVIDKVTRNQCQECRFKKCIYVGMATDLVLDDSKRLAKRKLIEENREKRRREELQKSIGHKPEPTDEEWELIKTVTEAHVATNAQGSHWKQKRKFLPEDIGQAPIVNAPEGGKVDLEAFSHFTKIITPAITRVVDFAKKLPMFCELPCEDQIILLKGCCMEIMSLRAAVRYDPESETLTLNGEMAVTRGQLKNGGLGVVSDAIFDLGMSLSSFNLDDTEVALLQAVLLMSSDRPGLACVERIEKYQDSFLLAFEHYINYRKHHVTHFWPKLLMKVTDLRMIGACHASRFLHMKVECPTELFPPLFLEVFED

SMILES | outcome | AC50
Cc1nc2ccc(CN(C)c3ccc(C(=O)N[C@@H](CCC(=O)O)C(=O)O)s3)cc2c(=O)[nH]1 | inactive | 
Cc1ccc(Nc2nccc(N(C)c3ccc4c(C)n(C)nc4c3)n2)cc1S(N)(=O)=O |  | 14.7 µM (active)
COC(=O)Nc1nc2ccc(S(=O)c3ccccc3)cc2[nH]1 (stereo not drawn) | inactive | 
CC(=O)OCC(=O)[C@H]1CC[C@H]2[C@@H]3CCC4=CC(=O)CC[C@]4(C)[C@H]3CC[C@]12C | inactive | 
O=c1[nH]c(=O)n([C@H]2C[C@H](O)[C@@H](CO)O2)cc1C(F)(F)F | inactive | 
O=C1c2ccccc2-c2n[nH]c3cccc1c23 | inactive | 
COc1cc(NCc2ccc3nc(N)nc(N)c3c2C)cc(OC)c1OC | inactive | 
O=C(O)c1cccnc1Nc1cccc(C(F)(F)F)c1 | inactive | 
C/C=C1/C(=O)C[C@H]2[C@@H]3CCC4=CC(=O)CC[C@]4(C)[C@H]3CC[C@]12C | inactive | 
C#C[C@]1(O)CC[C@H]2[C@@H]3CCC4=C(CCC(=O)C4)[C@H]3CC[C@@]21C | inactive | 
CCCCCCC[N+](CC)(CC)CCCCc1ccc(Cl)cc1 | inactive | 
CC(=O)O[C@@]12CO[C@@H]1C[C@H](O)[C@@]1(C)C(=O)[C@H](O)C3=C(C)[C@@H](OC(=O)[C@H](O)[C@@H](NC(=O)OC(C)(C)C)c4ccccc4)C[C@@](O)([C@@H](OC(=O)c4ccccc4)[C@H]21)C3(C)C | inactive | 

System: not listed separately
Assay: TOX21_TRB_BLA_Antagonist_Followup_viability: Viability Assessment in the Tox21 Thyroid Hormone Receptor beta Antagonism Beta-lactamase (BLA) Follow-Up Assay (AID 2283961)
Summary of the method: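 ATP-based CellTiter-Glo luminescence (30 min, room temperature) run in the same wells as the TRβ-bla readout. Cells: GeneBLAzer HEK293T expressing GAL4-TRβ LBD, exposed 18 h at 37C to compounds at 11 concentrations in triplicate, stripped-serum medium.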

SMILES | AC50 | outcome
Cc1ccc(Nc2nccc(N(C)c3ccc4c(C)n(C)nc4c3)n2)cc1S(N)(=O)=O | 19.2 µM (active) | 
COC(=O)Nc1nc2ccc(S(=O)c3ccccc3)cc2[nH]1 (stereo not drawn) |  | inactive
O=c1[nH]c(=O)n([C@H]2C[C@H](O)[C@@H](CO)O2)cc1C(F)(F)F |  | inactive
O=C1c2ccccc2-c2n[nH]c3cccc1c23 |  | inactive
COc1cc(NCc2ccc3nc(N)nc(N)c3c2C)cc(OC)c1OC | 1.46 µM (active) | 
O=C(O)c1cccnc1Nc1cccc(C(F)(F)F)c1 |  | inactive
C/C=C1/C(=O)C[C@H]2[C@@H]3CCC4=CC(=O)CC[C@]4(C)[C@H]3CC[C@]12C |  | inactive
C#C[C@]1(O)CC[C@H]2[C@@H]3CCC4=C(CCC(=O)C4)[C@H]3CC[C@@]21C |  | inactive

Biological target: THRB (gene 7068) (UniProt P10828)
Assay: TOX21_TRB_COA_Antagonist_Followup_ratio: Tox21 Thyroid Hormone Receptor beta Antagonism through Coactivator Recruitment Follow-Up Assay, Ratio (AID 2283967)
Summary of the method: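 Test compound was incubated with 5.0 nM GST-TRβ LBD in 0.10% BSA. Then 200 nM fluorescein-SRC-2 peptide and 2 nM terbium anti-GST antibody were added. TR-FRET (520:495 nm) was measured and normalized to DMSO and T3 controls.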

SMILES | outcome | AC50
Cc1nc2ccc(CN(C)c3ccc(C(=O)N[C@@H](CCC(=O)O)C(=O)O)s3)cc2c(=O)[nH]1 | inactive | 
Cc1ccc(Nc2nccc(N(C)c3ccc4c(C)n(C)nc4c3)n2)cc1S(N)(=O)=O |  | 19.2 µM (active)
COC(=O)Nc1nc2ccc(S(=O)c3ccccc3)cc2[nH]1 (stereo not drawn) | inactive | 
CC(=O)OCC(=O)[C@H]1CC[C@H]2[C@@H]3CCC4=CC(=O)CC[C@]4(C)[C@H]3CC[C@]12C | inactive | 
COc1cc(NCc2ccc3nc(N)nc(N)c3c2C)cc(OC)c1OC | inactive | 
O=C(O)c1cccnc1Nc1cccc(C(F)(F)F)c1 | inactive | 
C/C=C1/C(=O)C[C@H]2[C@@H]3CCC4=CC(=O)CC[C@]4(C)[C@H]3CC[C@]12C | inactive | 
C#C[C@]1(O)CC[C@H]2[C@@H]3CCC4=C(CCC(=O)C4)[C@H]3CC[C@@]21C | inactive | 
CCCCCCC[N+](CC)(CC)CCCCc1ccc(Cl)cc1 | inactive | 
CC(=O)O[C@@]12CO[C@@H]1C[C@H](O)[C@@]1(C)C(=O)[C@H](O)C3=C(C)[C@@H](OC(=O)[C@H](O)[C@@H](NC(=O)OC(C)(C)C)c4ccccc4)C[C@@](O)([C@@H](OC(=O)c4ccccc4)[C@H]21)C3(C)C | inactive | 

Biological target: Retinoic acid receptor RXR-alpha (Homo sapiens) (UniProt P19793)
Sequence (P19793 whole entry, looked up): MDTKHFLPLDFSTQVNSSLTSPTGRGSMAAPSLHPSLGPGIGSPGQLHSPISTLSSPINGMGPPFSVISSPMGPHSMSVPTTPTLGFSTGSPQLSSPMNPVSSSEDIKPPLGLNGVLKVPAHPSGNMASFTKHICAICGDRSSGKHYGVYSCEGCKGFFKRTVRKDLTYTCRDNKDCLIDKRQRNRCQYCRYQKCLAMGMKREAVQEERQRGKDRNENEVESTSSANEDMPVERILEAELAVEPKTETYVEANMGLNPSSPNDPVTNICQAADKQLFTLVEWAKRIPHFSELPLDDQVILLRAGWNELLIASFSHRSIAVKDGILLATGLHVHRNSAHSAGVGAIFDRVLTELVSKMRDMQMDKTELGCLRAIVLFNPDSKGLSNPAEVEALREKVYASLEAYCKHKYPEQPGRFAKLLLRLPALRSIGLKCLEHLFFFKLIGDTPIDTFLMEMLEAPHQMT
Assay: TOX21_TR_RXR_BLA_Antagonist_Followup_ratio: Tox21 Thyroid Hormone Receptor beta Retinoid X Receptor alpha (RXRa) Antagonism Beta-lactamase (BLA) Follow-Up Assay, Ratio (AID 2283972)
Summary of the method: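 After 5 h attachment at 37C, HEK293T RXRa-bla cells (2,500/well, 2% charcoal-stripped FBS, no phenol red) received compounds at 11 concentrations in triplicate for 16 h. Beta-lactamase read as 460:530 nm ratio after 2 h RT substrate loading.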

SMILES | outcome | AC50
COC(=O)Nc1nc2ccc(S(=O)c3ccccc3)cc2[nH]1 (stereo not drawn) | inactive | 
O=C1c2ccccc2-c2n[nH]c3cccc1c23 | inactive | 
COc1cc(NCc2ccc3nc(N)nc(N)c3c2C)cc(OC)c1OC |  | 1.76 µM (active)
O=C(O)c1cccnc1Nc1cccc(C(F)(F)F)c1 | inactive | 
CCCCCCC[N+](CC)(CC)CCCCc1ccc(Cl)cc1 | inactive | 
CC(=O)O[C@@]12CO[C@@H]1C[C@H](O)[C@@]1(C)C(=O)[C@H](O)C3=C(C)[C@@H](OC(=O)[C@H](O)[C@@H](NC(=O)OC(C)(C)C)c4ccccc4)C[C@@](O)([C@@H](OC(=O)c4ccccc4)[C@H]21)C3(C)C | inactive | 

System: not listed separately
Assay: TOX21_TR_RXR_BLA_Antagonist_Followup_viability: Viability Assessment in the Tox21 Thyroid Hormone Receptor beta Retinoid X Receptor alpha (RXRa) Antagonism Beta-lactamase (BLA) Follow-Up Assay (AID 2283979)
Summary of the method: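 Follow-up compounds (11 concentrations, triplicate) were incubated 16 h at 37C/5% CO2 with HEK293T RXRa-bla cells seeded at 2,500/well in charcoal-stripped-serum medium. ATP content by CellTiter-Glo luminescence gave viability; curves fitted in both directions against DMSO.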

SMILES | outcome | AC50
Cc1nc2ccc(CN(C)c3ccc(C(=O)N[C@@H](CCC(=O)O)C(=O)O)s3)cc2c(=O)[nH]1 | inactive | 
Cc1ccc(Nc2nccc(N(C)c3ccc4c(C)n(C)nc4c3)n2)cc1S(N)(=O)=O | inactive | 
COC(=O)Nc1nc2ccc(S(=O)c3ccccc3)cc2[nH]1 (stereo not drawn) | inactive | 
CC(=O)OCC(=O)[C@H]1CC[C@H]2[C@@H]3CCC4=CC(=O)CC[C@]4(C)[C@H]3CC[C@]12C | inactive | 
O=c1[nH]c(=O)n([C@H]2C[C@H](O)[C@@H](CO)O2)cc1C(F)(F)F | inactive | 
O=C1c2ccccc2-c2n[nH]c3cccc1c23 | inactive | 
COc1cc(NCc2ccc3nc(N)nc(N)c3c2C)cc(OC)c1OC |  | 1.77 µM (active)
O=C(O)c1cccnc1Nc1cccc(C(F)(F)F)c1 | inactive | 
C/C=C1/C(=O)C[C@H]2[C@@H]3CCC4=CC(=O)CC[C@]4(C)[C@H]3CC[C@]12C | inactive | 
C#C[C@]1(O)CC[C@H]2[C@@H]3CCC4=C(CCC(=O)C4)[C@H]3CC[C@@]21C | inactive | 
CCCCCCC[N+](CC)(CC)CCCCc1ccc(Cl)cc1 | inactive | 
CC(=O)O[C@@]12CO[C@@H]1C[C@H](O)[C@@]1(C)C(=O)[C@H](O)C3=C(C)[C@@H](OC(=O)[C@H](O)[C@@H](NC(=O)OC(C)(C)C)c4ccccc4)C[C@@](O)([C@@H](OC(=O)c4ccccc4)[C@H]21)C3(C)C | inactive | 
